# Test results reported in article PMC7862700, “An all-to-all approach to the identification of sequence-specific readers for epigenetic DNA modifications on cytosine”.
# How the values were obtained:
# Test in all cases: DAPPL (digital affinity profiling via proximity ligation, sequencing); 10 mM Tris-HCl pH 7.5, 50 mM NaCl, 1 mM DTT, 4% glycerol, room temperature, 30 min; GST-TFs on glutathione beads, 16-mer random dsDNA library, 0.1% formaldehyde crosslink after washing; high values mean tight binding
# FEV = target: T1, FEV (Homo sapiens, UniProt Q99581 1-238); details: protein: recombinant; tags: N-terminal GST; dsDNA, one strand shown
# T1 sequence: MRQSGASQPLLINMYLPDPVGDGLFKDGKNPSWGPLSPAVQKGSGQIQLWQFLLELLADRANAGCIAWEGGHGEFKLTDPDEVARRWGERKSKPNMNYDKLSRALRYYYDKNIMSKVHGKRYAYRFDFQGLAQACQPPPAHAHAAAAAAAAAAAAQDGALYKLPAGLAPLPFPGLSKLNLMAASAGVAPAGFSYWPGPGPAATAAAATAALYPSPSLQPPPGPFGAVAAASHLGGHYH
# Outline: (§1)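 Binding signal is each hexamer's read frequency for a factor divided by its frequency in the tag-only sample. The factors were GST-fused human transcription factors from yeast, captured on glutathione beads, DNA-barcoded and pooled with that sample. Pools were incubated with 200 nmole of a random double-stranded 16-mer DNA library in Tris/NaCl/DTT/glycerol buffer at room temperature for 30 min, then washed, crosslinked with 0.1% formaldehyde, proximity-ligated with BsaI/T4 ligase (1 h, 37 °C), PCR-amplified and sequenced on an Illumina NextSeq500.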
# ETV5 = ETV5 (Homo sapiens, UniProt P41161 1-510); details: protein: recombinant; tags: N-terminal GST; dsDNA, one strand shown
# Chain of ETV5 (P41161 whole entry): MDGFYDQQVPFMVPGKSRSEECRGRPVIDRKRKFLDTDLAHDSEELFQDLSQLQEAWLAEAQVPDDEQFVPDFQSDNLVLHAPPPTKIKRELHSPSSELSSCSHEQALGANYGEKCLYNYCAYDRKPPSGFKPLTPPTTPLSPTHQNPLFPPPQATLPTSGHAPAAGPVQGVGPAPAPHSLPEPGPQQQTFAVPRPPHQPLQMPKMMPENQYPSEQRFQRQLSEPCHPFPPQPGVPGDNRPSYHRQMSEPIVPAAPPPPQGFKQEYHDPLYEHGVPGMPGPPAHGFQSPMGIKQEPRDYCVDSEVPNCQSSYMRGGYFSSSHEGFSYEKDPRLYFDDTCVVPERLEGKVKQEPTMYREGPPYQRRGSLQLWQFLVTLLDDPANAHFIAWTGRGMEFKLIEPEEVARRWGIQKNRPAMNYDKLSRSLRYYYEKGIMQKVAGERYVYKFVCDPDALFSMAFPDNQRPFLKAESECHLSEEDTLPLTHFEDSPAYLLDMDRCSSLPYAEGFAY
# Outline: as §1
# HSF1 = HSF1 (Homo sapiens, UniProt Q00613 1-529); details: protein: recombinant; tags: N-terminal GST; chain copies: 3; dsDNA, one strand shown
# Chain of HSF1 (Q00613 whole entry): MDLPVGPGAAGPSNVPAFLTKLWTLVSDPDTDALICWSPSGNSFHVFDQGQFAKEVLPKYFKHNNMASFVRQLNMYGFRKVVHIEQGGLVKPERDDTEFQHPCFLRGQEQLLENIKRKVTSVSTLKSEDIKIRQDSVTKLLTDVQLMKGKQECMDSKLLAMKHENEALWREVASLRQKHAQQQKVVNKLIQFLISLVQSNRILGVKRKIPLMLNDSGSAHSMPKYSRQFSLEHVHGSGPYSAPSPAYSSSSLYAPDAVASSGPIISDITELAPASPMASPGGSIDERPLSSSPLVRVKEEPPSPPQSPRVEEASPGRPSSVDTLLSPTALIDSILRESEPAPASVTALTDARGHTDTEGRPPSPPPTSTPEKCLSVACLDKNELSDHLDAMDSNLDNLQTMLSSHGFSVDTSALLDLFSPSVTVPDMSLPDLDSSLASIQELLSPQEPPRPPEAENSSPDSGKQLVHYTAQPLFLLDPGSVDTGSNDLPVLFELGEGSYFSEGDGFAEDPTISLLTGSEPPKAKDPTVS
# Outline: as §1
# SPIC = target: T2, SPIC (Homo sapiens, UniProt Q8N5J4 1-248); details: protein: recombinant; tags: N-terminal GST; dsDNA, one strand shown
# T2 sequence: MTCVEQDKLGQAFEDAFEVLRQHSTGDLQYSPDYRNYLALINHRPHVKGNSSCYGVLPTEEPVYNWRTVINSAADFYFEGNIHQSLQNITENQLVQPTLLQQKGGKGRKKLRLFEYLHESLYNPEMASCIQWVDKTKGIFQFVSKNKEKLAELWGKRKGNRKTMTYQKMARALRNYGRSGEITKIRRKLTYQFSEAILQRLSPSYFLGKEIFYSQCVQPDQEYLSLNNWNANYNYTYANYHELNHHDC
# Outline: as §1
# ELF4 = ELF4 (Homo sapiens, UniProt Q99607 1-663); details: protein: recombinant; tags: N-terminal GST; dsDNA, one strand shown
# Chain of ELF4 (Q99607 whole entry): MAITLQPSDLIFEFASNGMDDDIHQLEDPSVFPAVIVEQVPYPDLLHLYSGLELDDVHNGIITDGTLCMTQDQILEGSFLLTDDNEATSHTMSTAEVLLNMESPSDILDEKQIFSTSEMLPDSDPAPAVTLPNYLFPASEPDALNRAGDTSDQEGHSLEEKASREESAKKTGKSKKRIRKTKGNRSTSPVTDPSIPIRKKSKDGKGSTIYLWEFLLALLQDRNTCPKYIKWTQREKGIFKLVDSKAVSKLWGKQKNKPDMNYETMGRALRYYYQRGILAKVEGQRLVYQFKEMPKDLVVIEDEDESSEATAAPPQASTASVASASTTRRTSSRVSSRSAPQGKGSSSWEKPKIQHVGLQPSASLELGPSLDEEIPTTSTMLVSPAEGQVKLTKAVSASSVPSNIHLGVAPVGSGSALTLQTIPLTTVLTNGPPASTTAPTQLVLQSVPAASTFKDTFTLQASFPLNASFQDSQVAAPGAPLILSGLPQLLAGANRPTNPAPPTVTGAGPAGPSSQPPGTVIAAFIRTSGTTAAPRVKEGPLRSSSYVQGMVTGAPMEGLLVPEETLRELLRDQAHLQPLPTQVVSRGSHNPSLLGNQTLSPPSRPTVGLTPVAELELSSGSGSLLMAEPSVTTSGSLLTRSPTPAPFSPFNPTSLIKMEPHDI
# Outline: as §1
# ELK4 = target: T3, ELK4 (Homo sapiens, UniProt P28324-2 1-405); details: protein: recombinant; tags: N-terminal GST; dsDNA, one strand shown
# T3 sequence: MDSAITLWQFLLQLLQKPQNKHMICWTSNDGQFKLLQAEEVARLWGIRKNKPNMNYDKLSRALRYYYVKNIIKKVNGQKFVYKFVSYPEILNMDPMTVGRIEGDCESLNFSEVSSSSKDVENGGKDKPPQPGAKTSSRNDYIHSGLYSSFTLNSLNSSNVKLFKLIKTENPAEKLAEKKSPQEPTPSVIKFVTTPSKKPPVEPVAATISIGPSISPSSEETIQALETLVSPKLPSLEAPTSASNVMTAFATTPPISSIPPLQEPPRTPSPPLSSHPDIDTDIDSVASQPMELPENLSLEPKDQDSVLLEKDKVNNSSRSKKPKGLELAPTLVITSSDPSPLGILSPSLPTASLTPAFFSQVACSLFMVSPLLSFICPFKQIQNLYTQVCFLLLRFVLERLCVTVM
# Outline: as §1
# ETV2 = target: T4, ETV2 (Homo sapiens, UniProt O00321 1-342); details: protein: recombinant; tags: N-terminal GST; dsDNA, one strand shown
# T4 sequence: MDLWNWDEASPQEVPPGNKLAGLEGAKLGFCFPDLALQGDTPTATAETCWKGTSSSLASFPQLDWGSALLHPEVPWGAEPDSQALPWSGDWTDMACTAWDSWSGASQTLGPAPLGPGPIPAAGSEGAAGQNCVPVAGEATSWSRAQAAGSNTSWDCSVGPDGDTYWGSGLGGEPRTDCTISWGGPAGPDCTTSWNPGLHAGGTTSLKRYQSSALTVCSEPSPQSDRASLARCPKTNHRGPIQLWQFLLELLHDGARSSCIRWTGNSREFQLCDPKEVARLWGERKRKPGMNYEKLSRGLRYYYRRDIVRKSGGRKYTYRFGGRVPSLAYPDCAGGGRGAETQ
# Outline: as §1
# ELF3 = target: T5, ELF3 (Homo sapiens, UniProt P78545 1-371); details: protein: recombinant; tags: N-terminal GST; dsDNA, one strand shown
# T5 sequence: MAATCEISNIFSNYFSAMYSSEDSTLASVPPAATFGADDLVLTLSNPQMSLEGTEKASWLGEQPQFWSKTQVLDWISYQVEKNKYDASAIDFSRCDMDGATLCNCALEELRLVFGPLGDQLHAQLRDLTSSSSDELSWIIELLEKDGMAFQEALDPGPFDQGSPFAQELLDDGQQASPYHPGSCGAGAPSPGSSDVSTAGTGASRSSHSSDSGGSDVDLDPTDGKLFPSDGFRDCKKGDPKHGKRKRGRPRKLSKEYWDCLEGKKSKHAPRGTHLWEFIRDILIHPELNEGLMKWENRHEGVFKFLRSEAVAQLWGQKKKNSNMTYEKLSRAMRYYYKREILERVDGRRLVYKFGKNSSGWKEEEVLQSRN
# Outline: as §1
# CRX = CRX (Homo sapiens, UniProt O43186 1-299); details: protein: recombinant; tags: N-terminal GST; dsDNA, one strand shown
# Chain of CRX (O43186 whole entry): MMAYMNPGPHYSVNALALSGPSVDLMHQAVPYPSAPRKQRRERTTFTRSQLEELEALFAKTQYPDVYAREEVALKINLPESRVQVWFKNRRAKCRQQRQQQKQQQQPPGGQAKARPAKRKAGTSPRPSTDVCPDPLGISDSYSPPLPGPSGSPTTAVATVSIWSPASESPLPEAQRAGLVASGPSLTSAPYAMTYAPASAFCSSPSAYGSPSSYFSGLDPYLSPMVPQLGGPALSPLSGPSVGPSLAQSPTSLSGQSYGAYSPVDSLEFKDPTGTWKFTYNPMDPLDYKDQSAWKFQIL
# Outline: as §1
# ETV1 = ETV1 (Homo sapiens, UniProt P50549 1-477); details: protein: recombinant; tags: N-terminal GST; dsDNA, one strand shown
# Chain of ETV1 (P50549 whole entry): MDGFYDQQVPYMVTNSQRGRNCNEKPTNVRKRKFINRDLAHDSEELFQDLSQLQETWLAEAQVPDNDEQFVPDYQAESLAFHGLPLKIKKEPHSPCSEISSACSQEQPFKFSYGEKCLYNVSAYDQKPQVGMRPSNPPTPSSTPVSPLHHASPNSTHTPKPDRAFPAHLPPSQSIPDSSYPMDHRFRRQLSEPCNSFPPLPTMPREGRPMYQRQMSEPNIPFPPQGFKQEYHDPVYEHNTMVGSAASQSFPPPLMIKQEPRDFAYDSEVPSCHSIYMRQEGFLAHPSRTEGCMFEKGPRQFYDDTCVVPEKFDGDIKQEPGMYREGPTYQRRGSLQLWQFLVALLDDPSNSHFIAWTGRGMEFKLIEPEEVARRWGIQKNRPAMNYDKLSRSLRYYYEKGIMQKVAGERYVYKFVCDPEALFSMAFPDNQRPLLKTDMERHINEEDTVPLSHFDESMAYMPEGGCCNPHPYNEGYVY
# Outline: as §1
# ERF = target: T6, ERF (Homo sapiens, UniProt P50548 1-548); details: protein: recombinant; tags: N-terminal GST; dsDNA, one strand shown
# T6 sequence: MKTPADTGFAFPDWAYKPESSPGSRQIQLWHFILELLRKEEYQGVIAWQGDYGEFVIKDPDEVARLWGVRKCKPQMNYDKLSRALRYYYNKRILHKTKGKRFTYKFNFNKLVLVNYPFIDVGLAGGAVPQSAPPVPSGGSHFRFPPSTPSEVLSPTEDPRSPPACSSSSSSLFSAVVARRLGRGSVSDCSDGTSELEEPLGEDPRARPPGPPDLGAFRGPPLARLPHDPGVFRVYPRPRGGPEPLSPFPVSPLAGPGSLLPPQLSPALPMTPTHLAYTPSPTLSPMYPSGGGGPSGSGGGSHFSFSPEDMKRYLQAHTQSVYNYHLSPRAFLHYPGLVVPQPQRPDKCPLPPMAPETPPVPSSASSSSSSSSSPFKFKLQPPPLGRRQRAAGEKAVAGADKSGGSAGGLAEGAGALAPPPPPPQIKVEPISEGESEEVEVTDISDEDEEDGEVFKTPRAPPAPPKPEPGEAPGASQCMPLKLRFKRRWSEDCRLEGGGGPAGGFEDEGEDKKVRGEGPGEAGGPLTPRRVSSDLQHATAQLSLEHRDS
# Outline: as §1
# ETV3L = target: T7, ETV3L (Homo sapiens, UniProt Q6ZN32 1-361); details: protein: recombinant; tags: N-terminal GST; dsDNA, one strand shown
# T7 sequence: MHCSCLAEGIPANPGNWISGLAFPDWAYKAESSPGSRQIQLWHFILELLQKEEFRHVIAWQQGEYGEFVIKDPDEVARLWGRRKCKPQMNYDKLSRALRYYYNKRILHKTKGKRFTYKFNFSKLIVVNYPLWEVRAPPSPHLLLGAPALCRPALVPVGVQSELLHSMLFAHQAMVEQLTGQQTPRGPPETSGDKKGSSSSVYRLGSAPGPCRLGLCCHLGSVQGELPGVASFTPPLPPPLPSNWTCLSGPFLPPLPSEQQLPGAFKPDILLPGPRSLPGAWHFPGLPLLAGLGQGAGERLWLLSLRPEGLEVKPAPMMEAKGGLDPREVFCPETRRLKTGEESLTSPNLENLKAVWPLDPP
# Outline: as §1
# ETS2 = target: T8, ETS2 (Homo sapiens, UniProt P15036 1-469); details: protein: recombinant; tags: N-terminal GST; dsDNA, one strand shown
# T8 sequence: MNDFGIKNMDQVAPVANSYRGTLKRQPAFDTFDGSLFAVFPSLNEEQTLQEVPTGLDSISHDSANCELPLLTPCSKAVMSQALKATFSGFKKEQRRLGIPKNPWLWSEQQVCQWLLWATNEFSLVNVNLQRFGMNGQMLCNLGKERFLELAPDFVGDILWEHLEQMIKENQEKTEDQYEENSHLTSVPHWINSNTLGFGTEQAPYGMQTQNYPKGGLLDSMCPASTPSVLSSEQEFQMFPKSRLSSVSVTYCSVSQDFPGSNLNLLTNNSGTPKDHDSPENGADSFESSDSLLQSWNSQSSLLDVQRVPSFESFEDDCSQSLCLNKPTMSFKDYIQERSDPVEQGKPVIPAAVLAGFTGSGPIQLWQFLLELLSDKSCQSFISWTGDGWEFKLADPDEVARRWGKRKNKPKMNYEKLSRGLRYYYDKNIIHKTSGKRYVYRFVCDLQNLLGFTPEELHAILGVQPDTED
# Outline: as §1
# SPDEF = target: T9, SPDEF (Homo sapiens, UniProt O95238 1-335); details: protein: recombinant; tags: N-terminal GST; dsDNA, one strand shown
# T9 sequence: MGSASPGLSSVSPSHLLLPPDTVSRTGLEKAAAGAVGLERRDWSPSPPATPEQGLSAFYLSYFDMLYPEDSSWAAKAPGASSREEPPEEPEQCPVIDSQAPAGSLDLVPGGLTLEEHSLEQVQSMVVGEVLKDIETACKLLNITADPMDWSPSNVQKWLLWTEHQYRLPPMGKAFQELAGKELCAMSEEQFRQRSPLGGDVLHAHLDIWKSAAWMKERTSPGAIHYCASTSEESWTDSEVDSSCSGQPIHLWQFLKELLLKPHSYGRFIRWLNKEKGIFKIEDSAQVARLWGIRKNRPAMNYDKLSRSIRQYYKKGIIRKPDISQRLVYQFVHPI
# Outline: as §1
# ETV7 = target: T10, ETV7 (Homo sapiens, UniProt Q9Y603 1-341); details: protein: recombinant; tags: N-terminal GST; dsDNA, one strand shown
# T10 sequence: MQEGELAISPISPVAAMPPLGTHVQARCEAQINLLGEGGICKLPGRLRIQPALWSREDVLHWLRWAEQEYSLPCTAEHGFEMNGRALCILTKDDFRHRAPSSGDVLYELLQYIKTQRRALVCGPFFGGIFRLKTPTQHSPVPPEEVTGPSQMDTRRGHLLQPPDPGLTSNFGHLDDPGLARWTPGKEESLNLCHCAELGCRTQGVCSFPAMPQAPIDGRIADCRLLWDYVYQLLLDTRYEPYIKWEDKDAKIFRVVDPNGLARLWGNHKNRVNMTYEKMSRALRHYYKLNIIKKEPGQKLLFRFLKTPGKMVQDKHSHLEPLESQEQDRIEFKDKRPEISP
# Outline: as §1
# ELF5 = target: T11, ELF5 (Homo sapiens, UniProt Q9UKW6-2 1-255); details: protein: recombinant; tags: N-terminal GST; dsDNA, one strand shown
# T11 sequence: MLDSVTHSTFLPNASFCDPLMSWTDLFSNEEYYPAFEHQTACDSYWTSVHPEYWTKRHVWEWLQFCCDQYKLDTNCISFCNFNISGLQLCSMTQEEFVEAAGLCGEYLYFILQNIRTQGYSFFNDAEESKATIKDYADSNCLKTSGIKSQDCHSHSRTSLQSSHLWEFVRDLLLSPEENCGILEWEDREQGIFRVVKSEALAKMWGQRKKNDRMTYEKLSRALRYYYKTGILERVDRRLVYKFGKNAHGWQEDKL
# Outline: as §1
# ETV3 = target: T12, ETV3 (Homo sapiens, UniProt P41162-2 1-143); details: protein: recombinant; tags: N-terminal GST; dsDNA, one strand shown
# T12 sequence: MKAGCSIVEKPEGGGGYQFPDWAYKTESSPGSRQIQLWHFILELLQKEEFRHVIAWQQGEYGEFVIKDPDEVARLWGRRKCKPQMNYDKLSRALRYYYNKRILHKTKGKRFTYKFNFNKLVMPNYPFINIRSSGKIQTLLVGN
# Outline: as §1
# ETV6 = ETV6 (Homo sapiens, UniProt P41212 1-452); details: protein: recombinant; tags: N-terminal GST; dsDNA, one strand shown
# Chain of ETV6 (P41212 whole entry): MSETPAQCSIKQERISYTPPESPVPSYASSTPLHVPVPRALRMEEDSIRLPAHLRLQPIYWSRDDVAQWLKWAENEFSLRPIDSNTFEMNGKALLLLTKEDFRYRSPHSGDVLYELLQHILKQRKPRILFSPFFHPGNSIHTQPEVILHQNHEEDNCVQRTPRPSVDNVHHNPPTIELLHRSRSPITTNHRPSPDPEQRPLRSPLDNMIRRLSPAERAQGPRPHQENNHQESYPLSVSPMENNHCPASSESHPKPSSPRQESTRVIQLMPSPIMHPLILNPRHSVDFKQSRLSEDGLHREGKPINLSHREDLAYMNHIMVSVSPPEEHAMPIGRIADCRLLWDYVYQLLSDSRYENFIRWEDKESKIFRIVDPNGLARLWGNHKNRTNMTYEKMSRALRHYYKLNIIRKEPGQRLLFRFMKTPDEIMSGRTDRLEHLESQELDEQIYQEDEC
# Outline: as §1
sequence,measurement,setting,value
CTTCCT,binding signal,FEV,"2.94 fold enrichment (6-mer frequency, TF over GST control)"
same,binding signal,ETV5,"3.4 fold enrichment (6-mer frequency, TF over GST control)"
same,binding signal,HSF1,"1.4 fold enrichment (6-mer frequency, TF over GST control)"
same,binding signal,SPIC,"3.47 fold enrichment (6-mer frequency, TF over GST control)"
same,binding signal,ELF4,"2.83 fold enrichment (6-mer frequency, TF over GST control)"
same,binding signal,ELK4,"2.83 fold enrichment (6-mer frequency, TF over GST control)"
same,binding signal,ETV2,"3.38 fold enrichment (6-mer frequency, TF over GST control)"
same,binding signal,ELF3,"2.95 fold enrichment (6-mer frequency, TF over GST control)"
same,binding signal,CRX,"1.19 fold enrichment (6-mer frequency, TF over GST control)"
same,binding signal,ETV1,"3.18 fold enrichment (6-mer frequency, TF over GST control)"
same,binding signal,ERF,"2.9 fold enrichment (6-mer frequency, TF over GST control)"
same,binding signal,ETV3L,"3.08 fold enrichment (6-mer frequency, TF over GST control)"
same,binding signal,ETS2,"3.37 fold enrichment (6-mer frequency, TF over GST control)"
same,binding signal,SPDEF,"2.74 fold enrichment (6-mer frequency, TF over GST control)"
same,binding signal,ETV7,"2.76 fold enrichment (6-mer frequency, TF over GST control)"
same,binding signal,ELF5,"5.89 fold enrichment (6-mer frequency, TF over GST control)"
same,binding signal,ETV3,"3.61 fold enrichment (6-mer frequency, TF over GST control)"
same,binding signal,ETV6,"3.81 fold enrichment (6-mer frequency, TF over GST control)"
